The source of these data is PubChem BioAssay (NCATS).

For test [1], the target named is Mitogen-activated protein kinase 10 (Mus musculus) (UniProt Q61831). The test can be described thus: JNK3 AlphaScreen Assay (AID 530; active = well fitted curve in either direction with a large enough effect, not every such curve was filed as active;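 also: kinase came from lysate of stimulated human HepG2 cells; signal reports phosphorylation of biotinylated GST-cJun 1-79 at Ser73 with 10 µM ATP; series mostly up to about 57 µM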). In a few lines:
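Room-temperature AlphaScreen kinase assay; pre-activated HepG2 lysate as JNK3 source, biotin-GST-cJun(1-79) substrate, 10 uM ATP, compound 15 min preincubation.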

Test [2] deals with Cytochrome P450 3A4 (Homo sapiens) (UniProt P08684). The test can be described thus: qHTS Assay for Inhibitors and Substrates of Cytochrome P450 3A4 (AID 884). Also: nearly all actives have a fitted effect of over 50% in size. Also: potency is read from the fitted curve at half-maximal effect. In a few lines:
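20 nM human CYP3A4 with 25 uM Luciferin-PPXE (at KM) in 200 mM KPO4, preincubated 10 min with compound; NADPH regeneration started a 60 min RT reaction. Luciferin detected by luminescence, normalized to 57 uM ketoconazole as full inhibition.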
For orientation: qHTS replaces the single test concentration by a dilution series.

Test [3] shares this target. The test can be described thus: qHTS Assay for Activators of Cytochrome P450 3A4 (AID 885). Also: nearly all actives have a fitted effect of over 65% in size. In a few lines:
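Steps: enzyme/substrate mix dispensed; compound added, 10 min RT; NADPH regeneration solution added, 60 min RT; luciferin detection buffer stops reaction; 20 min later luminescence measured.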

Each structure is given as a SMILES string. Inconclusive results are not listed. Where a call stands in place of a potency, no number is given. The source made the active and inactive calls. Unless noted, calls follow the shape of the dose curve; as a rule, active = well fitted curve in the direction sought with a large enough effect; inconclusive = small, poorly fitted or top-dose-only effect, or another doubt; inactive = no such curve, though single readings can be large; an effect the other way counts as inactive or inconclusive.

Cytochrome P450 3A4 (Homo sapiens), sequence (P08684 whole entry, looked up): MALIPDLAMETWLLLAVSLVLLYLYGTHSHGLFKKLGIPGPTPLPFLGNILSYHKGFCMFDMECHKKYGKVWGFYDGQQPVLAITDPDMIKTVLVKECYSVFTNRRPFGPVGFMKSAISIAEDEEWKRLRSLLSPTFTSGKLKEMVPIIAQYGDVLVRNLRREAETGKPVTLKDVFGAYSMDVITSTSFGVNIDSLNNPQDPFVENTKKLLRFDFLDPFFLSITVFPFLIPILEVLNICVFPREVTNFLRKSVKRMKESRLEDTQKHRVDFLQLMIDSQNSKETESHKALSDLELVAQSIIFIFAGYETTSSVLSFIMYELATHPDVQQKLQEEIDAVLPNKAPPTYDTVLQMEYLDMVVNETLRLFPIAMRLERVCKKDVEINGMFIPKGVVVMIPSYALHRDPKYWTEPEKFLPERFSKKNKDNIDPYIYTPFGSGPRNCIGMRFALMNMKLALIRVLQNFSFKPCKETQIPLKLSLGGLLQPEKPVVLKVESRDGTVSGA

For `COC(=O)c1ccc(C(NC(=O)OCc2ccccc2)/C(F)=C/[C@@H](C)C(=O)NCc2ccc(OC)c(OC)c2)cc1` (stereo not given in full), in test [1], the result was inactive. For the same compound, the Potency in test [2] was 5.01 µM (active). Besides, the Potency entry in test [3] was “inactive”.

Take `CC1(C(=O)NCc2ccccn2)C=CCN1C(=O)c1ccccc1` (stereo not given): the outcome in test [1] was inactive. In addition, in test [2], the Potency result was “inactive”.

Consider `COC(=O)c1ccc(C(NC(=O)OCc2ccccc2)/C(C)=C/[C@@H](C)C(=O)Nc2ccc(OC)cc2)cc1` (stereo not given in full), for which, in test [1], the call was inactive. Besides, the Potency in test [2] was 2.51 µM (active).

For the compound `CC(=O)N1CC=CC1(C)C(=O)NCc1cc(F)cc(C(F)(F)F)c1` (stereo not given), the compound was classed as inactive in test [1]. Further, the Potency in test [2] is 15.8 µM (active). In addition, the Potency result in test [3] was “inactive”.

On to `COCCNC(=O)[C@@]1(Cc2ccccc2)C=C[C@@H](C)N1C(=O)OC`, for which the call in test [1] was inactive. For the same compound, the Potency result in test [2] is “inactive”.

On to `COC(=O)c1ccc(C(/C=C/[C@@H](C)C(=O)N(C)Cc2ccccc2)NC(=O)OCc2ccccc2)cc1` (stereo not given in full), for which, in test [1], the compound was called inactive. Also, in test [2], the Potency is 1.58 µM (active). Moreover, the Potency entry in test [3] is “inactive”.

Consider `CC(Cc1ccccc1)C(=O)NCCO` (stereo not given), for which the compound was classed as inactive in test [1]. Moreover, in test [2], the Potency is 15.8 µM (active). Also, the Potency result in test [3] was “inactive”.

For `CC(=O)N1CC=CC1(CC(C)C)C(=O)O` (stereo not given), the result in test [1] was inactive. For the same compound, the Potency entry in test [2] is “inactive”.

Regarding `CCCCCCN(C(=O)CCCCCN1C(=O)NC(c2ccc3ccccc3c2)C(C(=O)OCc2ccccc2)=C1C)C(C(=O)NCCCC)c1ccc(OCC(=O)OC)c(C(=O)OC)c1` (stereo not given), the compound was called inactive in test [1]. In addition, the Potency in test [2] was 2.51 µM (active). The Potency entry in test [3] is “inactive”.

As for `CC1=C(C(=O)OCc2ccccc2)C(c2ccccc2-c2ccccc2)NC(=O)N1CCCCCC(=O)O` (stereo not given), the call in test [1] was inactive. Also, the Potency in test [2] is 10 µM (active). For the same compound, the Potency result in test [3] is “inactive”.

Take `C[C@@H]1C=C[C@](Cc2ccccc2)(C(=O)O)N1C(=O)c1ccccc1`: in test [1], the outcome was inactive. Further, the Potency entry in test [2] was “inactive”.

On to `CC(=O)N1[C@H](C)C=C[C@]1(Cc1ccccc1)C(=O)NCc1ccc(C)o1`, for which the result in test [1] was inactive. In addition, in test [2], the Potency was 5.01 µM (active). In addition, in test [3], the Potency result is “inactive”.

`COC(=O)c1ccc(C(NC(=O)OCc2ccccc2)/C(F)=C/[C@@H](C)C(=O)NCc2nc3ccccc3s2)cc1` (stereo not given in full): the call in test [1] was inactive. Further, the Potency in test [2] is 7.94 µM (active). Further, in test [3], the Potency result was “inactive”.

Take `CCNC(=O)[C@H](C)/C=C/C(NC(=O)OCc1ccccc1)c1ccc(C(=O)OC)cc1` (stereo not given in full): the compound was called inactive in test [1]. In test [2], the Potency was 6.31 µM (active). In test [3], the Potency entry is “inactive”.

In the case of `COC(=O)[C@H](Cc1ccccc1)NC(=O)[C@@]1(C)C[C@@H]1[C@@H](NC(=O)OCc1ccccc1)c1ccccc1`, the outcome in test [1] was inactive. In addition, the Potency in test [2] was 2 µM (active). In test [3], the Potency result was “inactive”.

As to `COC(=O)c1ccc(C(NC(=O)OCc2ccccc2)/C(C)=C/[C@@H](C)C(=O)NCc2nn(-c3ccccc3)nc2C)cc1` (stereo not given in full), the call in test [1] was inactive. Moreover, the Potency in test [2] was 2.51 µM (active). Further, the Potency result in test [3] was “inactive”.

In the case of `COC(=O)c1ccc(C(NC(=O)OCc2ccccc2)/C(C)=C/[C@@H](C)C(=O)N[C@@H](CO)Cc2ccccc2)cc1` (stereo not given in full), in test [1], the compound was classed as inactive. Also, the Potency in test [2] was 3.16 µM (active). For the same compound, in test [3], the Potency result was “inactive”.

Consider `CCCCCCN(C(=O)CCCCCN1C(=O)NC(c2ccc(-c3ccccc3)cc2)C(C(=O)OCc2ccccc2)=C1C)C(C(=O)NCCCC)c1ccc(OCC(=O)OC)cc1` (stereo not given), for which, in test [1], the compound was classed as inactive. Besides, the Potency in test [2] was 10 µM (active). Also, the Potency result in test [3] was “inactive”.

Consider `COC(=O)c1ccc(C(NC(=O)OCc2ccccc2)/C(C)=C/[C@@H](C)C(=O)NC2CCCCC2)cc1` (stereo not given in full), for which, in test [1], the result was inactive. For the same compound, the Potency in test [2] is 2 µM (active). Moreover, in test [3], the Potency entry was “inactive”.

In the case of `CCCCCCN(C(=O)CCCCCN1C(=O)NC(c2ccc(-c3ccccc3)cc2)C(C(=O)OCc2ccccc2)=C1C)C(C(=O)NCCCC)c1ccc(O)cc1` (stereo not given), in test [1], the compound was classed as inactive. In addition, in test [2], the Potency is 10 µM (active). Besides, in test [3], the Potency result is “inactive”.

For the compound `COC(=O)N1[C@H](C)C=C[C@]1(Cc1ccccc1)C(=O)NCCCNc1ncc(C(F)(F)F)cc1Cl`, the result in test [1] was inactive. Further, the Potency in test [2] is 6.31 µM (active). For the same compound, the Potency entry in test [3] was “inactive”.

On to `COC(=O)c1ccc(C(NC(=O)OCc2ccccc2)/C(C)=C/[C@@H](C)C(=O)NCc2cc(C)on2)cc1` (stereo not given in full), for which the compound was called inactive in test [1]. The Potency in test [2] is 2 µM (active). In test [3], the Potency entry is “inactive”.

`COC(=O)N1[C@H](Cc2ccccc2)C=C[C@]1(C)C(=O)NCc1ccccn1`: the compound was called inactive in test [1]. Besides, the Potency in test [2] is 7.94 µM (active). Besides, the Potency entry in test [3] is “inactive”.

With `CC(=O)N1CC=CC1(CC(C)C)C(=O)NCc1cc(F)cc(C(F)(F)F)c1` (stereo not given), in test [1], the call was inactive. For the same compound, the Potency in test [2] was 12.6 µM (active). For the same compound, in test [3], the Potency entry is “inactive”.

With `C[C@]1(C(=O)NCc2cc(F)cc(C(F)(F)F)c2)C=C[C@@H](Cc2ccccc2)N1C(=O)c1ccccc1`, the result in test [1] was inactive. The Potency in test [2] is 2 µM (active). For the same compound, the Potency entry in test [3] is “inactive”.

On to `C[C@@H]1C=C[C@](Cc2ccccc2)(C(=O)NCCc2c[nH]c3ccccc23)N1C(=O)c1ccccc1`, for which the result in test [1] was inactive. Also, the Potency in test [2] is 2.51 µM (active). Moreover, the Potency result in test [3] is “inactive”.

As to `COC(=O)c1ccc(C(NC(=O)OCc2ccccc2)/C(=C/[C@@H](C)C(=O)N(C)C)c2cccnc2)cc1` (stereo not given in full), the call in test [1] was inactive. In addition, the Potency in test [2] was 5.01 µM (active). Also, in test [3], the Potency result is “inactive”.

`COC(=O)c1ccc(C(NC(=O)OCc2ccccc2)/C(F)=C/[C@@H](C)C(=O)N(C)Cc2cccnc2)cc1` (stereo not given in full): the result in test [1] was inactive. In addition, in test [2], the Potency is 2 µM (active). Besides, the Potency result in test [3] is “inactive”.

Consider `COC(=O)c1ccc(C(NC(=O)OCc2ccccc2)/C(=C/[C@@H](C)C(=O)NCc2ccc(-c3ccccc3)cc2)c2cccnc2)cc1` (stereo not given in full), for which the compound was classed as inactive in test [1]. Besides, the Potency in test [2] is 0.794 µM (active). Besides, the Potency entry in test [3] is “inactive”.

Consider `COC(=O)c1ccc(C(NC(=O)OCc2ccccc2)/C(F)=C/[C@@H](C)C(=O)NCCO)cc1` (stereo not given in full), for which the compound was classed as inactive in test [1]. Also, the Potency in test [2] is 15.8 µM (active). Besides, in test [3], the Potency result is “inactive”.
